The results in this text go back to PubChem BioAssay AID1963322 (National Center for Advancing Translational Sciences (NCATS), 2024).

Each structure is given as a SMILES string. Records with an inconclusive call do not appear. A call without a number means that no potency is given here. Active and inactive are the calls of the source. The call rests on the fitted dose curve.

For the assay, the target named is cAMP-dependent protein kinase catalytic subunit alpha (Homo sapiens) (UniProt P17612). In words: Protein Kinase A (PKA-HiBiT) SDR gain of signal screen. Conditions: PKA-HiBiT structural dynamics response (SDR), luminescence gain of signal; series mostly up to 32.9 µM. The source says:
National Center for Advancing Translational Sciences (NCATS),
National Institute of Health (NIH), Maryland
Discovery and optimization of novel protein-binding ligands underlies many of the methods and applications of biology, drug discovery, clinical diagnostics, and environmental toxicology. Assays for detecting the interaction of, for example, a molecule with a macromolecular target also referred to here as the target of interest (TOI) is dependent on a compatible output technology. Depending on the nature and knowledge surrounding the TOI, whether a receptor, enzyme, regulatory subunit or scaffold, or a sequence-defined nucleic acid folded into a complex tertiary structure, assay strategies can vary widely.
Here we exploit ligand-biased changes in the structural dynamics of the target protein to control reporter alpha complementation allowing a non-competitive, non-functional, non-separation measure of ligand-target interaction.
Using a chemical library of >1,200 compounds enriched for scaffolds known to be associated with the inhibition of firefly luciferase (FLuc) activity (PubChem AIDs 2309) we first illustrate and compare the Structural Dynamics Response (SDR) assay vs. the standard functional FLuc enzyme assay (2). Secondly, we show the specificity and sensitivity of the SDR for the Abelson tyrosine kinase (ABL1) compared to the serine/threonine protein kinase A, using an enriched chemical library of 128 compounds selected, in part, for activity annotated with ABL1 kinase activity using the Pharos database (3).
(1) A. S. Dixon et al., NanoLuc Complementation Reporter Optimized for Accurate Measurement of Protein Interactions in Cells. ACS Chem Biol 11, 400-408 (2016).
Chemistry & Biology, 19, 1060 - 1072 (2012).
(3) K. J. Kelleher et al., Pharos 2023: an integrated resource for the understudied human proteome. Nucleic Acids Res 51, D1405-D1416 (2023).
PROTOCOL TABLE (as described by Inglese J, Shamu CE and Guy RK. 2007)
SEQUENCE No. (e.g., 1, 2, 3, etc.); […] (e.g., C. elegans, Compounds, Incubation, Read, etc.); VALUE and DESCRIPTION.
1. Reagent. Dispense 4 uL PKA-N-HiBiT enzyme per well at a final enzyme concentration of 10 nM in buffer into columns 2-48 of four replicate Greiner 1536-well white,solid bottom high base, medium plates per assay. Dispense respective buffer without enzyme at 4 uL/well in column 1 of assay plates using BioRaptr 2.
2. Compounds. Library compounds added at 23 nL/well by pin transfer. DMSO neutral control and H-89 positive control added at 25 nL/well, transfer by Mosquito dispenser.
3. Incubation. Incubate enzyme and compounds at room temperature for 30 min, protect from light.
4. Reagent. (SDR assay) Add 3 uL/well of Nano-Glo HiBiT reagent (Promega) to assay plates.
5. Incubation. (SDR assay) Incubate enzyme solution HiBiT reagent at room temperature for 10 min, protected from light.
6. Detector. (SDR assay) Luminescence measured using CCD-based camera (ViewLux) with settings as follows: Exposure, 1 sec; Gain, High; Speed, Slow; Binning, 2X.
Background: HiBiT is a short tag that completes a luciferase, so light tracks the accessible tagged protein.
Consider `N#Cc1ccc2ncnc(NCCc3ccccc3)c2c1`, for which the Potency result is “inactive”. The result for `Cc1[nH]c2ccccc2c1C1=C(NCCc2ccc(F)cc2)C(=O)N(C)C1=O` reads “inactive”.

For the molecule `C[C@@H]1CN(CC(=O)Nc2ccc3c(c2)Cc2cccc(-c4cc(=O)cc(N5CCOCC5)o4)c2S3)C[C@H](C)O1`, the Potency result is “inactive”. For `COc1cc2ncnc(-n3nc(-c4ccccn4)nc3N)c2cc1OC` the value was “inactive”; for `COc1cc(N2CCC(N3CCN(C)CC3)CC2)ccc1Nc1ncc(Cl)c(Nc2ccccc2P(C)(C)=O)n1`, 5.55 µM (active); for `Cc1cc(O)c2c(c1)C(=O)c1cc(O)cc(O)c1C2=O`, “inactive”. With `Cc1cc(F)ccc1-c1nc(NC(CO)CO)nc2c1ccc(=O)n2-c1c(F)cccc1F`, the Potency result is “inactive”. Take `COc1ccc(S(=O)(=O)N(C(C)=O)c2ccccc2/C=C/c2cc[n+]([O-])cc2)cc1`: the Potency entry is “inactive”. As to `CC[C@@](C)(Nc1ccnc(-c2c[nH]c3ncccc23)n1)C(=O)NCC(F)(F)F`, the Potency was 12 µM (active). The result for `O=c1cc(N2CCOCC2)nc2c3ccccc3ccn12` reads “inactive”; that for `c1cc(-c2cc(C3CCNCC3)[nH]n2)ccn1`, 3.62 µM (active).

With `COc1cc(N2CCC(O)CC2)ccc1Nc1nc(Nc2ccccc2S(=O)(=O)C(C)C)c2[nH]cnc2n1`, the Potency result is “inactive”. For `COc1cc2ncnc(Nc3ccc(F)c(Cl)c3)c2cc1OCCCN1CCOCC1` the value was “inactive”; for `COc1cc2c(Oc3ccc4[nH]c(C)cc4c3F)ncnc2cc1OCCCN1CCCC1`, “inactive”; for `CN(c1ncccc1CNc1nc(Nc2ccc3c(c2)CC(=O)N3)ncc1C(F)(F)F)S(C)(=O)=O`, 4.41 µM (active). For `Cc1cccc(C)c1-n1c(=O)c2cnc(Nc3ccc(N4CCN(C)CC4)cc3)nc2n2c3ccccc3nc12`, the Potency entry was “inactive”. As to `COc1cc(NC(=O)c2cccc(-n3cc(NC(=O)Nc4cccc(C)c4)cn3)c2)cc(OC)c1OC`, the Potency entry was “inactive”. For `COc1ccc(-n2c(SCC#N)nc3sc4c(c3c2=O)CCCC4)cc1` the value was “inactive”.

`Cc1ccc(C(=O)Nc2ccc(CN3CCN(C)CC3)c(C(F)(F)F)c2)cc1C#Cc1cnc2[nH]ncc2c1`: the Potency entry is “inactive”. As to `NC(=O)c1cccc(-c2cc(Nc3ccc(OC(F)(F)F)cc3)ncn2)c1`, the Potency entry was “inactive”. The result for `Cc1cc(-c2cc(O)ccc2Cl)cc2nnc(Nc3ccc(OCCN4CCCC4)cc3)nc12` reads “inactive”. For `COc1cc2c(N3CCN(C(=O)Nc4ccc(OC(C)C)cc4)CC3)ncnc2cc1OCCCN1CCCCC1`, the Potency result was “inactive”.

As for `CCN1CCN(Cc2ccc(NC(=O)c3ccc(C)c(NC(=O)c4cncc(-c5cccs5)c4)c3)cc2C(F)(F)F)CC1`, the Potency result was “inactive”. For `COc1cc2ncnc(Oc3cccc(NC(=O)Nc4cc(C(C)(C)C(F)(F)F)on4)c3)c2cc1OC` the value was “inactive”. For `CO[C@H]1/C=C/O[C@@]2(C)Oc3c(C)c(O)c4c(O)c(c(/C=N\N5CCN(C6CCCC6)CC5)c(O)c4c3C2=O)NC(=O)/C(C)=C\C=C\[C@H](C)[C@H](O)[C@@H](C)[C@@H](O)[C@@H](C)[C@H](OC(C)=O)[C@@H]1C` the value was “inactive”. The result for `CO[C@@H](C(=O)N1Cc2[nH]nc(NC(=O)c3ccc(N4CCN(C)CC4)cc3)c2C1)c1ccccc1` reads “inactive”; that for `COc1cc(N2CCN(C)CC2)ccc1Nc1nc(N)c(C(=O)c2c(Cl)cccc2Cl)s1`, “inactive”.

Take `CN1CCN(C2CCC(n3cc(-c4ccc(Oc5ccccc5)cc4)c4c(N)ncnc43)CC2)CC1` (stereo not given): the Potency result is “inactive”.

For the molecule `CCn1c(=O)c(-c2ccc(Cl)cc2Cl)cc2cnc(Nc3ccc(N4CCNCC4)c(F)c3)nc21`, the Potency result was “inactive”. In the case of `Nc1ncc(-c2cnn(CCO)c2)c2scc(-c3ccc(NC(=O)Nc4cccc(F)c4)cc3)c12`, the Potency entry is “inactive”. On to `O=C(O)C1(Cc2cccc(Nc3nccs3)n2)CCC(Oc2cccc(Cl)c2F)CC1` (stereo not given), for which the Potency is 14.5 µM (active).

In the case of `O=C(NCCO)c1cccc(-c2cc(Nc3ccc(OC(F)(F)F)cc3)ncn2)c1`, the Potency entry was “inactive”. In the case of `CC(C)(C)n1nc(-c2cccc3ccccc23)c2c(N)ncnc21`, the Potency result was “inactive”.

For the molecule `O=S(=O)(/N=C/c1c(O)ccc2ccccc12)c1cccs1`, the Potency result is “inactive”. The result for `O=C(NOCC(O)CO)c1cc(Br)c(F)c(F)c1Nc1ccc(I)cc1F` (stereo not given) reads “inactive”; that for `COc1cc2c(cc1OC)-c1[nH]nc(Nc3cccc(F)c3)c1C2`, “inactive”. For `CCN1/C(=C\C(C)=O)Sc2ccc(OC)cc21` the value was “inactive”; for `Cc1cc(C)c(/C=C2\C(=O)Nc3ccccc32)[nH]1`, “inactive”. The result for `Cc1c(Cl)cccc1S(=O)(=O)Nc1nc(NCCc2ccccc2)nc2c1CN(Cc1ccccc1)CC2` reads “inactive”; that for `CCCCNc1ncc2c(-c3ccc(S(=O)(=O)N4CCOCC4)cc3)nn(C3CCC(O)CC3)c2n1` (stereo not given), “inactive”.
